{
  "source": "PubChem BioAssay AID1259313",
  "about": "(Sanford-Burnham Center for Chemical Genomics, 2017)",
  "note": "About 8,500 (2.5%) of roughly 340,000 compounds were called active. The sample holds actives, similar compounds and a random draw of the others, so the mix is not that of the screen. A number with no mark means an inactive call.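 How the source made its calls: active means melting temperature shift of at least 10% of the positive control shift, at one fixed dose; inactive means the rest.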",
  "data": [
    {"test_system": "Glutamate receptor ionotropic, NMDA 3A (GRIN3A) ligand-binding domain", "experiment": "NR3A LBD thermal stabilization by compounds – biophysical, differential scanning fluorimetry, uHTS, primary screen (AID 1259313)", "conditions": "at 25 µM, stronger effect = higher value, 0% = protein alone, 100% = glycine-bound protein", "values": [
      {"compound": "Cc1ccc(C)c(NC(=O)C2CCCN2C(=O)OC(C)(C)C)c1", "note": "(configuration not stated)", "Tm shift relative to glycine control": "4.23%"},
      {"compound": "OCCCNc1nccc(-c2cc(Nc3cccc(Cl)c3)ncn2)n1", "Tm shift relative to glycine control": "21.3% (active)"},
      {"compound": "CC(=O)n1c(C=Nc2ccccc2)c(O)c2ccccc21", "Tm shift relative to glycine control": "0.18%"},
      {"compound": "CC(=O)c1c(Nc2ccccc2)sc(C(=O)c2ccccc2)c1C", "Tm shift relative to glycine control": "13.4% (active)"},
      {"compound": "S=c1[nH]nc(-c2cccs2)n1/N=C/c1cccs1", "Tm shift relative to glycine control": "0.68%"},
      {"compound": "COc1cccc(CNC(=O)c2nnn(CC(=O)Nc3cc(Cl)ccc3C)c2N)c1", "Tm shift relative to glycine control": "2.58%"},
      {"compound": "COc1ccc(NC(=O)c2cc(-c3ccc(C)o3)nc3ccccc23)cc1", "Tm shift relative to glycine control": "3.74%"},
      {"compound": "O=C(Nc1c(Cl)cccc1Cl)C1CCC1", "Tm shift relative to glycine control": "12.7% (active)"},
      {"compound": "COc1ccc(C(C(O)C(=O)c2c[nH]c3ccccc23)N2CCN(c3ccccc3)CC2)cc1", "note": "(configuration not stated)", "Tm shift relative to glycine control": "-1.26%"},
      {"compound": "O=S(=O)(NCCCc1ccccc1)c1ccc(Br)cc1", "Tm shift relative to glycine control": "-5.32%"},
      {"compound": "Cn1c(=O)c2c(nc(NCCc3ccccc3)n2Cc2ccccc2)n(C)c1=O", "Tm shift relative to glycine control": "-12.7%"},
      {"compound": "CCc1ccccc1NC(=O)c1cc(-c2ccc3c(c2)OCO3)on1", "Tm shift relative to glycine control": "0.47%"},
      {"compound": "COc1ccc2oc(-c3cccc(NC(=O)CSc4ccc(Cl)cc4)c3)nc2c1", "Tm shift relative to glycine control": "13.7% (active)"},
      {"compound": "CCOc1cc2[nH]c(=S)n(Cc3ccc(C(=O)NCCOC)cc3)c(=O)c2cc1OCC", "Tm shift relative to glycine control": "-2.12%"},
      {"compound": "CC(C)Cn1c(N)c(C(=O)NCc2cccs2)c2nc3ccccc3nc21", "Tm shift relative to glycine control": "19.1% (active)"},
      {"compound": "CCOc1cc(C=NNC(=O)CCCC(=O)NN=Cc2ccc(O)c(OCC)c2)ccc1O", "Tm shift relative to glycine control": "1.26%"},
      {"compound": "CC1CCCN(C(=O)c2cc(-c3ccco3)nc3ccccc23)C1", "note": "(configuration not stated)", "Tm shift relative to glycine control": "1.06%"},
      {"compound": "COCCNC(=O)c1onc(CSc2cccc(C)c2)c1C(=O)O", "Tm shift relative to glycine control": "18.5% (active)"},
      {"compound": "O=C(COC(=O)c1cc(=O)[nH]c2ccccc12)NCc1cccc(Cl)c1", "Tm shift relative to glycine control": "-0.85%"},
      {"compound": "O=C(NC(=S)Nc1cccc(-c2ccc(CO)o2)c1)c1cccs1", "Tm shift relative to glycine control": "-18.4%"},
      {"compound": "CCN(CC)C(=O)Oc1ccc(OC(=O)N(CC)CC)cc1", "Tm shift relative to glycine control": "-0.08%"},
      {"compound": "N#CC1=C(N)Oc2cc(O)ccc2C1C1CCCCC1", "note": "(configuration not stated)", "Tm shift relative to glycine control": "12% (active)"},
      {"compound": "CN(CC#CCC(c1ccccc1)c1ccccc1)C(C)(C)C", "Tm shift relative to glycine control": "-1.63%"},
      {"compound": "COC(=O)C1(O)CC(C(C)C)=NN1C(=O)c1ccc(Cl)cc1", "note": "(configuration not stated)", "Tm shift relative to glycine control": "-4.26%"},
      {"compound": "COC(=O)C1=C(C)N(C)C(=O)NC1c1ccc([N+](=O)[O-])o1", "note": "(configuration not stated)", "Tm shift relative to glycine control": "-3.85%"},
      {"compound": "Cc1ccc(C(=O)N2CCN(S(=O)(=O)N3CCOCC3)CC2)cc1", "Tm shift relative to glycine control": "-1.26%"},
      {"compound": "COc1cc(Cl)c(C)cc1NC(=O)[C@@H]1CCCN1C(=O)c1cccs1", "Tm shift relative to glycine control": "-1.61%"},
      {"compound": "Cc1ccc2nc(-c3ccc(NC(=O)c4cccnc4)cc3)oc2c1", "Tm shift relative to glycine control": "24% (active)"},
      {"compound": "O=C(Nc1cccc(-c2cccc(Cl)c2)c1)C1CCN(C2CCC2)CC1", "Tm shift relative to glycine control": "-0.08%"},
      {"compound": "CC(C)(CNC(=O)CNC(=O)C1CCCCC1)N1CCOCC1", "Tm shift relative to glycine control": "-1.27%"},
      {"compound": "COc1ccc(C2c3[nH]c4ccccc4c3C[C@H]3C(=O)N(CC(C)C)CC(=O)N23)c(OC)c1", "note": "(some centres not stated)", "Tm shift relative to glycine control": "-1.75%"},
      {"compound": "CCOC(=O)c1c(-c2cccc(C)c2)csc1NC(=O)c1c(-c2ccccc2)noc1C", "Tm shift relative to glycine control": "-0.48%"},
      {"compound": "O=C(CN1CCN(S(=O)(=O)c2ccc3ccccc3c2)CC1)NC(=O)NC1CCCCC1", "Tm shift relative to glycine control": "-9.92%"},
      {"compound": "O=C(O)c1cc(S(=O)(=O)N(Cc2ccccc2)c2cccc(C(F)(F)F)c2)ccc1Cl", "Tm shift relative to glycine control": "2.79%"},
      {"compound": "Cc1cccc(NC(=O)c2ccc3ccccc3n2)n1", "Tm shift relative to glycine control": "-0.88%"},
      {"compound": "CCc1ccc2nc3sc(C(=O)Nc4nnc(CC)s4)c(N)c3cc2c1", "Tm shift relative to glycine control": "2.24%"},
      {"compound": "CNC(=O)C1CCN(S(=O)(=O)c2c(C)noc2/C=C/c2cccc(C)c2)CC1", "Tm shift relative to glycine control": "1.97%"},
      {"compound": "COc1ccc(N2CCN(CCCNC(=O)C3CCN(S(=O)(=O)N4CCOCC4)CC3)CC2)cc1", "Tm shift relative to glycine control": "1.84%"},
      {"compound": "CCOC(=O)C1CCN(C(=O)CN2C(=O)NC(C)(c3ccc4cc(OC)ccc4c3)C2=O)CC1", "note": "(configuration not stated)", "Tm shift relative to glycine control": "0.17%"},
      {"compound": "CCOc1ccc(NC(=O)c2ccc(NC(=O)CN3C(=O)C(=O)N(CC(C)C)C3=O)cc2)cc1", "Tm shift relative to glycine control": "28.5% (active)"},
      {"compound": "CCCN(CCC)S(=O)(=O)c1cc2c(cc1Br)CCN2C(=O)CC", "Tm shift relative to glycine control": "-0.99%"},
      {"compound": "COC(=O)C1=C(C)N(C)C(C)=C(C(=O)OC)C1c1cccc(Br)c1", "Tm shift relative to glycine control": "10.9% (active)"},
      {"compound": "O=C(CN1CCN(S(=O)(=O)c2ccc(F)cc2)CC1)Nc1ccccc1F", "Tm shift relative to glycine control": "-1.4%"},
      {"compound": "Cc1ccc(NC(=O)NC(=O)CSc2nnc(-c3ccc(OC(F)F)cc3)n2N)c(C)c1", "Tm shift relative to glycine control": "47.6% (active)"},
      {"compound": "O=C(NCc1ccccc1)C(c1ccccc1)N(C(=O)c1csnn1)c1ccc(F)cc1", "note": "(configuration not stated)", "Tm shift relative to glycine control": "-0.6%"},
      {"compound": "COc1ccc(C(=O)NNS(=O)(=O)c2ccc(C)cc2)cc1", "Tm shift relative to glycine control": "9.89%"},
      {"compound": "Cn1cccc1C(=O)N1CCc2ccccc2C1", "Tm shift relative to glycine control": "38.1% (active)"},
      {"compound": "O=C(Cc1ccc(Cl)cc1)c1ccccc1", "Tm shift relative to glycine control": "-0.17%"},
      {"compound": "O=C(CSc1ccc([N+](=O)[O-])cn1)Nc1ccc(N2CCOCC2)cc1", "Tm shift relative to glycine control": "0.67%"},
      {"compound": "NC(=O)CC[C@@H]1NC(=O)[C@H](CO)NC(=O)c2cc([N+](=O)[O-])cc(I)c2NCC[C@@H](C(N)=O)NC1=O", "Tm shift relative to glycine control": "-0.81%"},
      {"compound": "O=C(CSc1ccccc1)Nc1nnc(/C=C/c2ccccc2)s1", "Tm shift relative to glycine control": "-4.65%"},
      {"compound": "O=C(O)c1cc2ccccc2c(=O)s1", "Tm shift relative to glycine control": "-0.71%"},
      {"compound": "c1cnc(N2CCN(c3ccc4ccccc4n3)CC2)nc1", "Tm shift relative to glycine control": "-1.6%"},
      {"compound": "O=C(COc1ccccc1)Nc1ccc(F)cc1", "Tm shift relative to glycine control": "-8.63%"},
      {"compound": "Cc1ccccc1-n1nnnc1SCCCC(=O)c1ccc(F)cc1", "Tm shift relative to glycine control": "3.17%"},
      {"compound": "COc1cccc(NC(=O)c2cc(S(=O)(=O)N3CCc4ccccc43)cn2C)c1", "Tm shift relative to glycine control": "1.72%"},
      {"compound": "CCC1([N+](=O)[O-])COC(c2ccc(C)cc2)OC1", "note": "(configuration not stated)", "Tm shift relative to glycine control": "-10.1%"},
      {"compound": "Cc1cccc(NC(=S)NCc2ccc3[nH]c4c(c3c2)CCCC4)c1", "Tm shift relative to glycine control": "16.4% (active)"},
      {"compound": "CCOC(=O)C1CCN(Cc2ccc(-c3ccccc3)cc2)CC1", "Tm shift relative to glycine control": "-0.95%"},
      {"compound": "O=C1C(=O)N(CCCN2CCOCC2)C(c2ccc([N+](=O)[O-])cc2)/C1=C(\\O)c1ccc2c(c1)OCCO2", "note": "(configuration not stated)", "Tm shift relative to glycine control": "0%"},
      {"compound": "O=[N+]([O-])c1ccc2[nH]c3c(c2c1)CCCC3O", "note": "(configuration not stated)", "Tm shift relative to glycine control": "5.4%"},
      {"compound": "C=CCN(c1ccc(Cl)cc1)S(=O)(=O)c1cccc(C(=O)OCC(=O)N(C)C)c1", "Tm shift relative to glycine control": "-2.3%"}
    ]}
  ]
}
